From PubChem
HSF1 inhib: HSF1 inhibition | NIH3T3-HGL HSE-luciferase, MG132-induced, luminescence 8 h; hits give low values | activity change, negative = inhibition, % at 7.5 µM (by protocol) | actives 0.77% (n = 300,000) | AID 2098;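 active = more than half of replicate wells show activity change below -50%, luminescence cut by over half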;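 also: luciferase reports HSF-1 transcriptional activity via heat shock element; 0% = median of DMSO wells and -100% = zero luminescence signal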
HSF1 activator: increases HSF-1 driven luciferase reporter signal. NIH3T3-HGL HSF-1 luciferase reporter, MG132, 8 h; 100% = twice DMSO control signal. AID 504408. activation, % at 9 µM. actives 1.7% (n = 300,000);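 active = mean replicate activation of at least 50% with a set share of replicates each reaching 50%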;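 also: 0% = median of the neutral control wells and 100% = twice that signal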
DAX1 inh: NR0B1 (DAX1) inhibition. inhibition, % at 6.75 µM. P51843. actives 0.99% (n = 340,000). AID 504766. HEK293 Gal4-DAX1 luciferase reporter, luminescence;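 active = inhibition above the mean over all tested compounds plus 3 SD, cut at about 4.2% in these data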;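 also: 0% = DAX1-transfected cells with DMSO and 100% = empty-vector control cells with DMSO; inhibition shows as a rise in luminescence from relieved DAX1 repression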
Target sequence (P51843 207-470 limits assumed): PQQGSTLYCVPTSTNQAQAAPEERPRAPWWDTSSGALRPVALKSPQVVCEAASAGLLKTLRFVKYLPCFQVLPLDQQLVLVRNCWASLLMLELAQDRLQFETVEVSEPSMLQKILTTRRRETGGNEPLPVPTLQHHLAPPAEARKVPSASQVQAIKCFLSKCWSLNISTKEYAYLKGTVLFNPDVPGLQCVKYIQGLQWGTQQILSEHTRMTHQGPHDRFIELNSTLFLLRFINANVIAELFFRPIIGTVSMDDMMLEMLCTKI
HSP90 refold inh: inhibitors of HSP90 luciferase refolding in rabbit reticulocyte lysate; luciferase refolding luminescence, 3 h; inhibition, % at 5.6 µM; actives 0.91% (n = 290,000);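 active = inhibition above the screen-wide mean plus 3 SD, computed separately per campaign, cut at about 16% in these data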;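 also: 0% = DMSO wells and 100% = 60 µM geldanamycin wells; inhibitors lower the luminescence because luciferase stays unfolded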
AHR act: activators of human aryl hydrocarbon receptor; P35869; actives 2.5% (n = 320,000); AID 2796; activation, % at 5 µM; AHR-responsive luciferase reporter cells, luminescence; in the data active = activation above about 47%;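 also: 0% = vehicle wells and 100% = reference agonist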
FXN GAA850 act: frataxin GAA850 promoter activation. actives 0.56% (n = 360,000). HEK293 lucGAA850 FXN promoter luciferase reporter, 24 h; percent of 10 µM SAHA response. activation, % at 6 µM. AID 540364;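 active = activation above the average of all compounds screened plus 3 SD, cutoff fixed separately per campaign, cut at about 7.5% in these data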;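 also: 0% = DMSO wells and 100% = 10 µM SAHA wells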
* marks the source's active call; other numbers are inactive results; x = no result given. This is a sample that favours compounds with a hit; in the whole collection about 5.9% have one here.

SMILES | HSF1 inhib | HSF1 activator | DAX1 inh | HSP90 refold inh | AHR act | FXN GAA850 act
COc1ccc(CN2CCC(Cc3ccccc3)CC2)c(C)c1C | -6 | 17 | 4.3* | 2 | x | -1
CCOC(=O)C1=C(COC(=O)/C=C/c2ccc(F)cc2)NC(=O)NC1C (stereo unspecified) | x | x | 2 | x | x | 3
Cn1c(=O)c2c(ncn2CC(=O)OCC(=O)c2ccc(OC(F)F)cc2OC(F)F)n(C)c1=O | x | x | 2 | x | x | 0
COc1cc(OC)cc(C(=O)O/N=C(\N)c2ccccn2)c1 | 30 | 55* | x | 2 | 29 | 1
Cc1cccc(C(=O)NCC(=O)N2CCN(c3ccccn3)CC2)c1 | x | x | 1 | x | 1 | 0
CCOc1ccccc1Nc1ncnc2ccc(Br)cc12 | -4 | -13 | 0 | -1 | 76* | 0
CCCOc1c(Br)cc(C(=O)OCC(=O)NC2CC2)cc1OC | 1 | 5 | 1 | x | 0 | 0
COc1ccc(S(=O)(=O)N2CCCCCC2)cc1C(=O)N1CCN(C(C)=O)CC1 | x | x | 1 | x | x | 0
COc1cc2sc(NC(=O)c3ccco3)nc2cc1Cl | 12 | 26 | 6.7* | 2 | 49* | 4
C1CCc2nc3c(nc2C1)CCCC3 | 1 | -6 | 5.0* | 2 | 1 | 2
BrC(=C\c1ccccc1)/C=N/N1CCN(c2ccccc2)CC1 | 107 | 162* | 0 | -2 | 8 | 4
CCOC(=O)N1CCC(NCCNC(=O)c2cccs2)CC1 | -5 | 0 | -2 | 2 | 0 | -1
CN1C(C(=O)Nc2cccc(O)c2)=CC(c2ccco2)=NS1(=O)=O | -8 | -9 | 7.6* | 0 | -1 | -1
O=C(Nc1ccccc1)C1C2CCCCC21 (stereo unspecified) | 1 | 6 | 0 | -1 | 1 | 0
O=c1c(Cc2c(F)cccc2Cl)c(O)ccn1Cc1ccc(F)cc1 | -2 | 1 | -1 | 1 | 0 | 1
O=C(CCl)Nc1cc(SCC(O)CO)cc([N+](=O)[O-])c1 (stereo unspecified) | -71* | -73 | -4 | 4 | x | -17
COc1ccc(NC(=O)N(C)C[C@H]2Oc3ncc(Br)cc3C(=O)N([C@H](C)CO)C[C@@H]2C)cc1 | x | x | 1 | x | x | 2
COc1ccc(-c2csc(NC(CO)c3nc4ccccc4n3CCCO)n2)cc1 (stereo unspecified) | 1 | -17 | -1 | x | 55* | 3
Cc1cccc(C(=O)N[C@H](C(=O)Nc2nc3ccccc3[nH]2)C(C)C)c1 | x | x | 0 | -3 | 18 | -4
CN(C)c1ccc(/C=N\Nc2ccccn2)cc1 | 26 | 31 | 6.2* | -3 | 11 | 5
O=c1c2cc([N+](=O)[O-])ccc2sn1-c1ccccc1 | x | x | 1 | x | x | -1
COc1ccc(OC)c(CNc2nc3ccccc3n2CCN2CCCCC2)c1 | 1 | 6 | 2 | 2 | 8 | -5
Cc1cccc2cc(CN(Cc3ccccc3)C(=S)NCCCN(C)C)c(=O)[nH]c12 | -74* | -78 | 5.4* | -2 | 0 | 1
CCCCn1nnnc1SCC(=O)Nc1ccc(F)cc1 | 2 | 8 | -1 | -2 | 16 | 1
CCN(CCS(=O)(=O)c1ccc(Cl)cc1)C(=O)Nc1ccccc1 | -64* | -73 | x | 0 | 0 | 1
SMILES | HSF1 inhib | HSF1 activator | DAX1 inh | HSP90 refold inh | AHR act | FXN GAA850 act
C/C=C/c1ccc(OCC(=O)N(C)CC(=O)Nc2ccc(F)cc2)c(OC)c1 | 3 | 8 | 0 | x | 5 | 0
Cn1c(=O)n(C)c2cc(/C=N/NC(=O)c3ccc(Cl)cc3)ccc21 | -2 | 5 | 4.6* | 2 | 6 | 0
CCCCN1C(=O)C(=O)N(CC(=O)c2ccc3c(c2)OCO3)C1=O | -6 | -8 | 1 | x | -1 | 0
COc1ccccc1NC(=O)c1nn(C)c(C(=O)Nc2ccccc2OC)c1[N+](=O)[O-] | -32 | -48 | 1 | 1 | 59* | 1
CC(=O)OCC(=O)[C@@]1(O)[C@H](C)C[C@H]2[C@@H]3CCC4=CC(=O)C=C[C@]4(C)[C@@]3(F)[C@@H](O)C[C@@]21C | -42 | -50 | 0 | 2 | 9 | 2
CCC(c1nc2ccccc2c(=O)n1-c1nc2ccccc2s1)N1C(=O)c2ccccc2C1=O (stereo unspecified) | 4 | -5 | 1 | 0 | 2 | 0
CCCCn1c(N)c(N(C)C(=O)c2cccc(-n3cnnn3)c2)c(=O)[nH]c1=O | x | x | 1 | x | -1 | 0
CC1CCN(C(=O)CSc2nc3ccccc3s2)CC1 | 30 | 54* | 4.6* | -6 | 15 | 2
C=CCSc1[nH]c(=O)cc(C)c1C(N)=O | 5 | -4 | 5.1* | 1 | -2 | -3
COc1cc(OC)cc(C(=O)NNC(=O)c2cc(=O)[nH]c3ccccc23)c1 | -6 | -5 | -1 | x | 3 | 0
CCOC(=O)Cc1c(C)nc2c(-c3ccc(Cl)cc3)cnn2c1C | 4 | -12 | 0 | -2 | 65* | 5
FC(F)(F)c1cccc(NC(=S)NCc2ccccn2)c1 | 22 | 57* | 1 | 0 | 6 | 1
O=C(COc1ccc2c(c1)OCO2)NC12CC3CC(CC(C3)C1)C2 | 1 | 4 | -1 | 5 | 55* | 4
C#CCn1cc(/C=N/Nc2nc3ccccc3[nH]2)c2ccccc21 | 288 | 370* | -4 | 6 | 127* | 5
CC(=O)c1c(C)[nH]c(C(=O)CSc2nnc(C)s2)c1C | 12 | 9 | 4 | 2 | 68* | 2
COCCn1c(SCC(=O)Nc2ccc(C(C)=O)cc2)nc2c([nH]c3ccccc32)c1=O | 19 | 4 | 4 | 1 | 41 | -5
Fc1ccc(-c2ncc3ccccn23)cc1 | 18 | 35 | 0 | -2 | 9 | 0
O=S(=O)(NCc1ccccc1Cl)c1ccc(-n2cccn2)cc1 | -2 | 5 | 0 | -4 | 3 | 1
COc1cc(SC)ccc1C(=O)NCCCn1ccnc1 | 4 | 36 | 0 | -2 | 59* | -1
CCOc1ccccc1C(=O)Nc1ccc(C(=O)c2ccccc2)cc1 | 1 | 9 | 0 | 7 | 9 | 1
NNC(=O)c1ccc(COc2ccc(Br)cc2)o1 | -6 | 28 | 3 | -6 | 78* | 1
COc1cccc(/C=N/n2c(SC)nnc2-c2ccccc2)c1O | 1 | -6 | 4.6* | 3 | 12 | -4
Cc1cc(N(C)C)ccc1N=Nc1ccc(N)cc1 | 19 | 49 | 3 | x | -2 | -3
COc1cc(C(=O)Nc2nnc(C)s2)cc(OC)c1OC | 3 | 2 | 1 | 3 | 69* | 0
